Hits are enriched below; roughly 5.6% of the tested compounds scored in any of these assays.
PKM2 activator – activators of human pyruvate kinase M2; P14618; actives 0.34% (n = 260,000); AID 1631; Potency, µM (highest dose often 57.5 µM), for the others: at the top dose activation, usual class: activators; purified PKM2, Kinase-Glo ATP luminescence, activation; response scale: 0% is enzyme alone, no compound; further: potency means the concentration at half of the fitted maximal effect; nearly all actives have a fitted effect of over 55% in size
Target sequence (P14618 whole entry, looked up): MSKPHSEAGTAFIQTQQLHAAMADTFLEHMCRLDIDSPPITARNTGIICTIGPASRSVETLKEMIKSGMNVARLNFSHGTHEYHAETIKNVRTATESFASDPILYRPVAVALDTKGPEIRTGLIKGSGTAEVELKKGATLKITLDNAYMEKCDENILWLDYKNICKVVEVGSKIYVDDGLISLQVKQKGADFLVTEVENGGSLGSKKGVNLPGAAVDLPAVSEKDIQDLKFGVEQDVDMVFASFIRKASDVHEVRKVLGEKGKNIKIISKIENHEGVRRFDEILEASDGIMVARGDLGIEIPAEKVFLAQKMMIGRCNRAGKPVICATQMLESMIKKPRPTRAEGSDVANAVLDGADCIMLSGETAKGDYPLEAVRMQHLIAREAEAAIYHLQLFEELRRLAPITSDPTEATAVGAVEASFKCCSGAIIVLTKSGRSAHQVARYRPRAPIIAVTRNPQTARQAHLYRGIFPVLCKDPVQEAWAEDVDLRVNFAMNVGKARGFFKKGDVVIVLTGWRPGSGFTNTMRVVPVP
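Purified hPK-M2 (>95%) run at intermediate activity with 0.1 mM ADP and 0.5 mM PEP in 50 mM imidazole pH 7.2, KCl, MgCl2; 1 h room temperature. ATP formed read by Kinase-Glo luminescence; normalized to uninhibited and no-enzyme controls.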
Six1-Eya2 blk – blocks human Six1 binding to Eya2; Q15475+O00167; actives 0.56% (n = 360,000); AlphaScreen GST-Six1/His-Eya2 binding, biochemical; stronger effect = lower value; activity change, % (no concentration beside the values); in the data active means activity change below about -65%; inconclusive means mostly about -30% to -63%
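AlphaScreen luminescence read after one hour at 37 °C in darkness. Pin-transferred compounds met GST-Six1 and His-Eya2 protein (5X stock 250 nM/500 nM) plus glutathione donor and Ni-chelate acceptor beads (5X, 50 ug/mL).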
CtBP-E1A inh – CtBP/E1A binding inhibition. AlphaScreen GST-E1A/His-CtBP binding, 1536-well; stronger effect = lower value. activity change, % (test concentration not listed). actives 0.49% (n = 340,000). AID 651724; in the data active means activity change below about -65%; inconclusive means mostly about -30% to -63%
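Homogeneous bead-based format: GST-tagged E1A captured on glutathione donor beads, His-tagged CtBP on nickel acceptor beads; compounds precede bead addition by 2 h at 37 °C.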
RORg inh – blocks mouse ROR gamma transcriptional activity | P51450 | Drosophila S2 Gal4-RORgamma UAS-luciferase reporter, 20 h | Potency, µM (titrated, usually from 53.6 µM), inactives show top-dose activity change, negative = inhibition, hits mostly inhibitors | actives 5.4% (n = 310,000) | AID 2551; further: potency means the concentration at half of the fitted maximal effect; nearly all actives have a fitted effect of over 60% in size
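Using a luciferase readout, inhibitors were identified by reduced reporter activity in Drosophila cells coexpressing a copper-inducible Gal4–ROR gamma fusion and UAS-driven Photinus luciferase, incubated 20 hr after 700 uM copper sulfate.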
VP16 counter – inhibits Gal4-VP16 luciferase reporter, ROR gamma counter-screen; Drosophila S2 Gal4-VP16 UAS-luciferase, luminescence, 20 h; Potency, µM (series often up to 53.6 µM), for the others: at the highest dose activity, negative = inhibition, most hits filed as inhibitors; AID 2546; actives 3.5% (n = 310,000);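 further: Gal4-VP16 expression switched on by copper sulfate through the metallothionein promoter; potency means the concentration at half of the fitted maximal effect; nearly all actives have a fitted effect of over 50% in size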
The depositor's hits bear a star; ? = inconclusive; . = not tested or not shown; [ ] = dose if it differs, or a comment. Unless noted, the call rests on the fitted dose curve; in most records, active means well fitted curve in the direction sought with a large enough effect; inconclusive means small, poorly fitted or top-dose-only effect, or another doubt; inactive means no such curve, though single readings can be large; an effect the other way counts as inactive or inconclusive. On the % scale 0 is the no-effect control and ±100 the full control effect.

SMILES	PKM2 activator	Six1-Eya2 blk	CtBP-E1A inh	RORg inh	VP16 counter
Cc1ccn2cc(-c3ccc(Br)cc3)nc2c1	-26.1%	-1.6	-7.3	8.91µM*	?
CCn1c2ccccc2c2cc([N+](=O)[O-])ccc21	0.6%	-4.1	-23.7	-14.7%	-1.7%
COC(=O)[C@@]12C[C@@H](CC(=O)NCCC(C)C)C(=O)N(Cc3ccc4c(c3)OCO4)C1=CCC(C)(C)C2	.	-13.8	-0.7	.	.
Cc1ccc(C2=CC(c3ccccc3)n3ncnc3N2)cc1 (stereo not drawn)	.	-6.1	6.3	.	.
CC(C)N1CCc2c(sc(NC(=O)c3ccc(S(=O)(=O)N4CCCCC4C)cc3)c2C(N)=O)C1 (stereo not drawn)	-17.4%	0.5	-1.3	?	14.1µM*
CCOC(=O)C(=Cc1ccccc1)C(=O)OCC	.	.	.	12.6µM*	12.6µM*
COc1cc([N+](=O)[O-])cc(/C=N/NC(=O)C(C)Nc2ccccc2C)c1O (stereo not drawn)	-0.2%	?	-73.2*	0.316µM*	0.501µM*
O=C(CSCSCC(=O)Nc1ccc2c(c1)OCO2)Nc1ccc2c(c1)OCO2	2.7%	-7.5	-3.4	?	1.9%
Cn1c(-c2c(N)n(CCCc3ccccc3)c3nc4ccccc4nc23)nc2ccccc21	0.0%	25.0	37.1	0.794µM*	2.82µM*
Cc1ccc(-n2c(SCC(N)=O)nc3c(oc4ccccc43)c2=O)cc1	.	3.3	-10.4	-34.7%	-5.5%
Cc1ccc(-n2c(COc3cccc(C)c3)n[nH]c2=S)cc1	-3.3%	13.5	0.0	?	?
CNCCCC1c2ccccc2C=Cc2ccccc21	-1.5%	-0.5	-13.3	25.2%	-0.9%
Cc1sc(NC(=O)/C=C/c2ccc(C(C)C)cc2)c(C#N)c1C	0.5%	0.7	5.9	-3.1%	-2.5%
CCNC(=S)N/N=C/c1cc(C)n(-c2ccc(Cl)cc2)c1C	2.5%	-19.2	-17.0	1.41µM*	5.01µM*
Cc1csc(NC(=O)c2cn3ccccc3n2)n1	-56.8%	?	?	5.01µM*	7.94µM*
O=C(CN1CCCc2ccccc21)N/N=C/c1ccc(O)cc1O	5.1%	?	-27.0	?	22.4µM*
COc1ccc(-c2c(-c3ccsc3)oc3c2C(O)CCC3)cn1 (stereo not drawn)	.	-4.7	-1.1	.	.
O=C(O)c1ccc(S(=O)(=O)NC2CCCc3ccccc32)cc1 (stereo not drawn)	-3.4%	-0.7	1.5	20.1%	-9.4%
Cc1ccc(S(=O)(=O)N2CCN(C(=O)CSc3nncs3)CC2)cc1	17.8µM*	14.4	-1.9	-0.7%	-9.9%
O=C(N/N=C/c1ccc(-c2ccccc2Cl)o1)c1ccccc1	6.9%	?	-24.5	3.55µM*	7.94µM*
COc1ccc(OC)c(NC(=O)CSc2ncnc3c2cnn3-c2ccccc2Cl)c1	8.2%	-25.9	-24.2	?	1.41µM*
O=C(Nc1nc2ccccc2c2nc3ccccc3n12)c1ccc(F)cc1	-9.0%	.	.	2.8%	-5.4%
COc1ccc(CCNC(=S)Nc2cccc3ccccc23)cc1	6.7%	-14.3	-18.3	5.01µM*	11.2µM*
Cc1cc(O)c(Sc2ncn[nH]2)cc1NS(=O)(=O)c1ccc(Cl)cc1	.	-0.1	11.6	.	.
CSc1nc2nc3c(cc2c(=O)n1-c1ccccc1C)CCCC3	2.8%	-5.1	3.9	-15.3%	5.01µM*
SMILES	PKM2 activator	Six1-Eya2 blk	CtBP-E1A inh	RORg inh	VP16 counter
O=C(NC(=S)NNC(=O)c1ccccc1O)c1cccnc1	-23.1%	-89.9*	.	-37.2%	-1.4%
O=C(NN=C1c2ccccc2-c2ccccc21)c1ccccc1Br	-0.1%	-6.8	-4.9	7.08µM*	10µM*
Cc1cccc(N2CCN(C(=O)CCc3nc4ccccc4c(=O)[nH]3)CC2)c1C	.	7.5	4.1	.	.
N#Cc1ccc(S(=O)(=O)NC2CC2)cc1	.	25.7	28.8	-2.9%	4.1%
COc1ccc(C=CC(=O)c2ccc([N+](=O)[O-])cc2)cc1	.	4.9	1.9	.	.
CCn1cc(C2=NC(CCSC)CO2)c2ccccc21 (stereo not drawn)	-1.6%	-10.2	-0.6	7.94µM*	?
Cc1[nH]n(-c2ccccc2)c(=O)c1C=NCCc1ccccc1	13.5%	9.1	.	-10.0%	6.3%
O=Cc1ccc(OCC(=O)Nc2ccccc2C(F)(F)F)cc1	-2.4%	1.0	-3.3	4.1%	4.5%
O=[N+]([O-])c1cccc(CSc2nnc(Cc3ccccc3)n2-c2ccc(F)cc2)c1	21.9%	-13.1	-12.1	?	-22.5%
C/C(CC(=O)Nc1ccccn1)=N\NC(=O)c1ccccc1O	-1.6%	-19.0	-25.2	-26.0%	?
COc1ccc(C(CNC(=O)c2cccc(S(=O)(=O)NCc3ccccc3)c2)N2CCOCC2)cc1 (stereo not drawn)	.	0.1	10.1	.	.
COCc1n[nH]c(=S)n1-c1ccccc1	-9.1%	-2.4	-3.6	-11.2%	1.2%
C=CC1=C(C)C2=NC1=CC1=NC(=CC3=NC(=CC4=NC(=C2)C(C)=C4CCC(=O)O)C(CCC(=O)O)=C3C)C(C=C)=C1C.[Zn]	.	.	.	11.6%	-17.2%
CCC(=O)N1CCN(c2ccc(NC(=S)NC(=O)c3ccc(OC)c([N+](=O)[O-])c3)cc2)CC1	-2.5%	-27.2	19.1	7.08µM*	5.01µM*
CC(C)(C)c1ccc(/C=C2\SC(=O)N(CCNC(=O)c3cccc(S(=O)(=O)N4CCOCC4)c3)C2=O)cc1	-15.5%	-17.7	-14.9	?	2µM*
COc1cc(C(=O)NC(=S)NNC(=O)[C@H]2C[C@@H]2c2ccccc2)cc(OC)c1OC	10.5%	-3.4	-4.4	11.2µM*	-13.7%
C=CCn1c(-c2cccc(OCC)c2)n[nH]c1=S	-7.5%	1.9	0.0	5.01µM*	17.8µM*
O=C(c1ccc(Cl)cc1Cl)n1nnc2ccccc21	.	.	.	35.5%	-12.0%
CN(C1CCCCC1)S(=O)(=O)c1ccc2c(c1)c(=O)c(C(=O)O)cn2C	.	0.6	-6.1	.	.
